# Measurements reported in ChEMBL document CHEMBL5058541.
# What was measured:
# Conditions in all cases: Compound concentration 20.0 uM, Protein concentration 2.0 uM, Result type QC Liability
# [1] = biological target: Tyrosine-protein kinase ABL1 (Homo sapiens) (UniProt P00519)
# [2] = biological target: Cyclin-dependent kinase 2 (Homo sapiens) (UniProt P24941)
# [3] = biological target: Casein kinase I isoform delta (Homo sapiens) (UniProt P48730)
# [4] = biological target: Glycogen synthase kinase-3 beta (Homo sapiens) (UniProt P49841)
# Glycogen synthase kinase-3 beta (Homo sapiens), sequence (P49841 whole entry, looked up): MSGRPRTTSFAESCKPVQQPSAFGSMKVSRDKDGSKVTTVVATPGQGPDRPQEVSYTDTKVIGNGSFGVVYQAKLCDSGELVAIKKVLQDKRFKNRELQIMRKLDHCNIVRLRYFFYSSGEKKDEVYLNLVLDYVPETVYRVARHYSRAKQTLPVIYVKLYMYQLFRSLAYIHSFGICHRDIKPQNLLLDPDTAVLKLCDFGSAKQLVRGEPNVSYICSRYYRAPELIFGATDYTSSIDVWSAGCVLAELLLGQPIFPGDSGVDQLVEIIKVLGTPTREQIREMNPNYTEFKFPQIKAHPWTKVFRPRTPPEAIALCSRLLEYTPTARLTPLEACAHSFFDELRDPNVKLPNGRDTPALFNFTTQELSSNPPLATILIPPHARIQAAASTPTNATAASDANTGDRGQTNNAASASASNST
# [5] = biological target: Mitogen-activated protein kinase 1 (Homo sapiens) (UniProt P28482)
# Mitogen-activated protein kinase 1 (Homo sapiens), sequence (P28482 whole entry): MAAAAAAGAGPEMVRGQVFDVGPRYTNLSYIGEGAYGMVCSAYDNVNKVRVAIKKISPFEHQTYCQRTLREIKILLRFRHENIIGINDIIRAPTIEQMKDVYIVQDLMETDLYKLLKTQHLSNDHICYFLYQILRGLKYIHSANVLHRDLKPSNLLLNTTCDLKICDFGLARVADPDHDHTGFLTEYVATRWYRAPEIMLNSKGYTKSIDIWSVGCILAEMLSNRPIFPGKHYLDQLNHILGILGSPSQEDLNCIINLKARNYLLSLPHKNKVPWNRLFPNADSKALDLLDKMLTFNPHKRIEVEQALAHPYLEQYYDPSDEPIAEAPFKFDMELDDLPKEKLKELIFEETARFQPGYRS
# [6] = biological target: T1, Aurora kinase A (Homo sapiens) (UniProt O14965)
# T1 sequence (whole entry): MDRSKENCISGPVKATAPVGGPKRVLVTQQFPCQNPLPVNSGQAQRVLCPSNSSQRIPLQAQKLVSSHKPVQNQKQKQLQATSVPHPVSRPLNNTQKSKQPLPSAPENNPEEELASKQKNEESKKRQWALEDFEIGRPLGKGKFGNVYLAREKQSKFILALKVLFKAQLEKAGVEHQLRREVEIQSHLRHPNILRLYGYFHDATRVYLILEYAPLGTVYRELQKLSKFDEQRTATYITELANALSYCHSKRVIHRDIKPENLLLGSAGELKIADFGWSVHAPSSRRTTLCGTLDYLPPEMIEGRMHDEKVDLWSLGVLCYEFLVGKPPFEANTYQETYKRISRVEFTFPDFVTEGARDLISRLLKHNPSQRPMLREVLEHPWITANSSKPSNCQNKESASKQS
# Tyrosine-protein kinase ABL1 (Homo sapiens), sequence (P00519 whole entry): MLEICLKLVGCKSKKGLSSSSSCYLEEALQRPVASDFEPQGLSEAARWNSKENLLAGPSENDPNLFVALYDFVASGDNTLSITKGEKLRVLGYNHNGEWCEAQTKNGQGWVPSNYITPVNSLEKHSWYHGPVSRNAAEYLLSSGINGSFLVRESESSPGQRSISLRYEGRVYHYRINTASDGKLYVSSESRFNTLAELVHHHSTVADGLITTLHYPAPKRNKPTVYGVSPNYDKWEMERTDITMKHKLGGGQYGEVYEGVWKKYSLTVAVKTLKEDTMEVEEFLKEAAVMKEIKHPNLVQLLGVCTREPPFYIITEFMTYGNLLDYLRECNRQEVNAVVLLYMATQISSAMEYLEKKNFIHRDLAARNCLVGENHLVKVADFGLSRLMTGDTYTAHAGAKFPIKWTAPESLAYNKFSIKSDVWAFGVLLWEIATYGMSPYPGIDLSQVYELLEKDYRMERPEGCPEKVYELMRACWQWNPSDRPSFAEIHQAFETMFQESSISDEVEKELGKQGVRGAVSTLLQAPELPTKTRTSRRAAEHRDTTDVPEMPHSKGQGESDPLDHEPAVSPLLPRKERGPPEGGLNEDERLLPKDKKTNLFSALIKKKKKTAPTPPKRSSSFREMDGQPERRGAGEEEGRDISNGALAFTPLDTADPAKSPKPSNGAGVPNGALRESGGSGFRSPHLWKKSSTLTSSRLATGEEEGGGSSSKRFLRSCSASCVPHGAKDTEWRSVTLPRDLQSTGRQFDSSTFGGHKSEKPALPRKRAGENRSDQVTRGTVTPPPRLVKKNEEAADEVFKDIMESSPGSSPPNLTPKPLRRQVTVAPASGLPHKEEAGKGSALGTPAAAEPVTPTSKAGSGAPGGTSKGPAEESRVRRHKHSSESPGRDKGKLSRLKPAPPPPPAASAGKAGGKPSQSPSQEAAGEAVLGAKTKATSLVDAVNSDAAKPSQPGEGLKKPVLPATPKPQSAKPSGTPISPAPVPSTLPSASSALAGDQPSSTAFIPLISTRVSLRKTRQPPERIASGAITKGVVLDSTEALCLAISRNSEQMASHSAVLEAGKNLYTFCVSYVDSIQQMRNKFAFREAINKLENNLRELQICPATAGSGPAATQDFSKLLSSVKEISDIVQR
# Casein kinase I isoform delta (Homo sapiens), sequence (P48730 whole entry, looked up, canonical isoform): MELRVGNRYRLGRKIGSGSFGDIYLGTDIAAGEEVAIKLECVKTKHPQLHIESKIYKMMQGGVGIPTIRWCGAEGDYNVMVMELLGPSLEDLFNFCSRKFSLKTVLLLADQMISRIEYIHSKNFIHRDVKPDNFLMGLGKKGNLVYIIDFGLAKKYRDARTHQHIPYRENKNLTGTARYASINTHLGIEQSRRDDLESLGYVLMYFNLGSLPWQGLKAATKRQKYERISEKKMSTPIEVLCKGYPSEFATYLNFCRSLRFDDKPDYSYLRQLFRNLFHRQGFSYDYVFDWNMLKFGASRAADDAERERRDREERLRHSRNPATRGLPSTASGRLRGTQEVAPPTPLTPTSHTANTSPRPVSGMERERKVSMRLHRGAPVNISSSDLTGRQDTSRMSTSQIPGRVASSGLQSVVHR
Compound,ΔTm [1] [c],ΔTm [2] [c],ΔTm [3] [c],ΔTm [4] [c],ΔTm [5] [c],ΔTm [6] [c]
CN(c1ncccc1CNc1ccnc(-c2nc3c(F)c(Cl)ccc3[nH]2)n1)S(C)(=O)=O,1.73,0.96,0.76,0.69,0.36,1.93
CN(C)C(=O)c1ccc(-c2cc(C(=O)N[C@@H]3CCc4ccccc43)no2)cc1O,0.236,-0.0936,0.0788,-0.463,-0.0605,0.213
O=C(NCCCN1CCOC1=O)c1cnc(NCc2cc(Br)ccc2Br)nc1NC1CCCC1,0,-0.772,0,0,-0.601,0.0724
CS(=O)(=O)N1CCCC(NC(=O)[C@H](CCC2CCCCC2)NC(=O)c2ccc(CNC(=O)c3cnc4ccccn34)cc2)C1 (some centres undefined),2.13,-0.19,0.571,-0.0668,-0.218,0.119
